# KCNH2 3.1 block: inhibitors of human KCNH2 3.1 potassium channel isoform. U2OS KCNH2 3.1, thallium flux FluxOr; hits give low values. AID 720553. activity change, % (tested at about 1.8 µM). 340,000 tested, 0.95% active;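 active = maximum activity change below -70%; inconclusive = maximum activity change from -70% to -50%; inactive = maximum activity change above -50%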;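 also: thallium influx rate constant from kinetic fluorescence after stimulation buffer; % is scaled to controls: 0 for no effect and ±100 for the full control effect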
#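 Normalized rate constant (relative to positive and negative DMSO controls) derived from a 2 min kinetic fluorescence read after stimulation; U2OS cells expressing the 3.1 isoform via virus at 1.77 x 10^8 /mL.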
# SW480 rereplic: inducers of DNA re-replication in SW480 colon cancer cells. SW480 DNA re-replication, Hoechst DNA content imaging, 48 h. Potency, µM (doses to about 46.1 µM), for inactives: at the highest dose re-replication activation, hits mostly activators. 340,000 tested, 1.8% active. AID 624297; also: potency is read from the fitted curve at half-maximal effect; % of control where 0% means no effect; nearly all actives have a fitted effect of over 55% in size
#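 Image-based DNA-content assay: after two days of treatment, nuclei were labelled with the DNA dye Hoechst and imaged, and hits were compounds raising the count of nuclei showing high fluorescence intensity.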
# MCF10A rereplic: inducers of DNA re-replication in MCF 10A breast cells; MCF 10A DNA re-replication, Hoechst nuclear intensity, 48 h; Potency, µM (doses to about 46.1 µM), inactives show at the top dose activity, positive = re-replication, most hits filed as activators; 350,000 tested, 2.9% active; AID 624296; also: potency is read from the fitted curve at half-maximal effect; % of control where 0% means no effect; nearly all actives have a fitted effect of over 50% in size
# KB-V1 MDR tox: KB-V1 MDR subline cytotoxicity; Potency, µM (doses to about 46.1 µM), usual class: cytotoxic; 400,000 tested, 3.4% active; KB-V1 MDR cells viability, CellTiter-Glo, 72 h; also: potency is read from the fitted curve at half-maximal effect; % is scaled to controls: 0 for no effect and ±100 for the full control effect; nearly all actives have a fitted effect of over 60% in size
#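 Following 72 h at 37 degrees C with compound, KB-V1 cell viability was read by CellTiter-Glo luminescence, medium being phenol-red-free DMEM plus 10% FBS; concentration-response parameters came from normalized, curve-fitted qHTS data.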
# KB-3-1 cytotox: KB-3-1 parental cell cytotoxicity. KB-3-1 viability, CellTiter-Glo ATP luminescence, 72 h. Potency, µM (top dose mostly 46.1 µM), actives largely listed as cytotoxic. 400,000 tested, 1.4% active; also: potency is read from the fitted curve at half-maximal effect; % is scaled to controls: 0 for no effect and ±100 for the full control effect; nearly all actives have a fitted effect of over 60% in size
#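 Parental KB-3-1 viability, qHTS format: 72 h compound exposure, 37 °C; CellTiter-Glo; media-only wells and DMSO plates as controls; concentration-effect fits on corrected data.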
# hERG WT inh: blocks the wildtype human KCNH2 potassium channel; Q12809; U2OS, BacMam KCNH2, thallium flux FluxOr; hits give low values; activity change, % at 1.84 µM; 340,000 tested, 0.37% active; AID 720551;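 active = maximum activity change below -70%; inconclusive = maximum activity change between -70% and -50%; inactive = maximum activity change above -50%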; also: % is scaled to controls: 0 for no effect and ±100 for the full control effect
# Target sequence (Q12809 whole entry, looked up): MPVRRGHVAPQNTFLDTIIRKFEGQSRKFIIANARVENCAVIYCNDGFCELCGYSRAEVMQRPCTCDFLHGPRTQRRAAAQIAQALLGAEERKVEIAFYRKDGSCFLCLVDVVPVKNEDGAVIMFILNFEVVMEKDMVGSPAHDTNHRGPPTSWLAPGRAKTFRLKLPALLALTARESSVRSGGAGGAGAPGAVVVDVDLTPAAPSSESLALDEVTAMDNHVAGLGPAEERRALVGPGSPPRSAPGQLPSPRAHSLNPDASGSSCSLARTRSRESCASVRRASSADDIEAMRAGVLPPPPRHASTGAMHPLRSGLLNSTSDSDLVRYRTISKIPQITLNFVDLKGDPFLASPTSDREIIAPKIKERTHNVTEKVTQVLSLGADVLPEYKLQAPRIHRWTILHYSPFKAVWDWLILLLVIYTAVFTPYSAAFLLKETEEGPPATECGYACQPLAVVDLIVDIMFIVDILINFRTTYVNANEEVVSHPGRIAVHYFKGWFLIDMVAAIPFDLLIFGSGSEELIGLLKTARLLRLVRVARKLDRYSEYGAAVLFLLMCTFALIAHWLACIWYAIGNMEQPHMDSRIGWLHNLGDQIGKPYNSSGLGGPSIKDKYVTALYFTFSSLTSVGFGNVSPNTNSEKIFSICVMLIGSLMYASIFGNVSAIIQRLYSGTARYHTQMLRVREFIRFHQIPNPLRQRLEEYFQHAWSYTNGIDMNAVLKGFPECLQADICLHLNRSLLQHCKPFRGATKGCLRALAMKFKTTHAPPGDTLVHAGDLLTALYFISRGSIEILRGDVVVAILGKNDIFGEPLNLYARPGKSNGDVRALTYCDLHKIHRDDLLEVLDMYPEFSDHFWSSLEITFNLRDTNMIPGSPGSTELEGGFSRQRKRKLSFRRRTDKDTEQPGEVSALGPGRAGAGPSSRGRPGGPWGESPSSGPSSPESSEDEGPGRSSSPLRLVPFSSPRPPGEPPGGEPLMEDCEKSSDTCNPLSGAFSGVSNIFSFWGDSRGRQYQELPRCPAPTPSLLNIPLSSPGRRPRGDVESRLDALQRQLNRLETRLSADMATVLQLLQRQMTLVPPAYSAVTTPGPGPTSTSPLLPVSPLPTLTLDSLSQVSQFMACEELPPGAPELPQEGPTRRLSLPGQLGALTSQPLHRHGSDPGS
#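 U2OS cells transduced with wild-type KCNH2 virus are loaded with FluxOr dye for 45 min, and thallium flux is measured in kinetic reads before and after stimulation buffer. Rate constants are normalized to DMSO controls.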
# * = called active by the depositor; i = inactive; ? = inconclusive; . = no result given. Most compounds without a hit are left out; they make up all but 7.6% or so of the library. Unless noted, calls follow the shape of the dose curve; as a rule, active = well fitted curve in the direction sought with a large enough effect; inconclusive = small, poorly fitted or top-dose-only effect, or another doubt; inactive = no such curve, though single readings can be large; an effect the other way counts as inactive or inconclusive.
SMILES,KCNH2 3.1 block,SW480 rereplic,MCF10A rereplic,KB-V1 MDR tox,KB-3-1 cytotox,hERG WT inh
CCOC(=O)C1(CCCc2ccccc2)CCN(C(=O)CCN2CCCCC2=O)CC1,10.7,0.7%,4.0%,i,i,-28.4
Cc1cc(C)n(-c2nnc(Nc3ccc(C)c(Cl)c3)c3ccccc23)n1,.,.,.,i,i,.
CC1CCN(S(=O)(=O)c2ccc(C(=O)NC3CCS(=O)(=O)C3)cc2)CC1 (stereo not drawn),-78.9*,?,4.9%,i,i,-3.4
Cc1c2ccncc2cc2c1[nH]c1ccccc12,-0.6,23.1µM*,16.4µM*,?,?,0.6
CCc1cccc(C)c1NS(=O)(=O)c1c(C(=O)N2CCCCCC2)c(C)n(C)c1C,.,.,.,i,i,.
CCOc1ccc2c(c1)OC1(CCC(C)C1)CC2=O (stereo not drawn),7.7,2.7%,-0.2%,i,i,-1.2
Nc1c(Br)cc(C=O)cc1Br,.,.,.,i,i,.
C[n+]1c(/C=C/c2ccc(F)cc2)ccc2ccccc21,.,.,.,i,?,.
CCc1cccc2c3c([nH]c12)[C@@](CC)(CC(=O)O)OCC3,.,-1.6%,1.0%,.,.,.
O=C(Cc1c[nH]c2ccccc12)NCc1ccc(Cl)cc1,7.1,1.9%,?,i,i,5.2
Cc1ccccc1NC(=O)Cc1nc(COC(=O)c2ncc(Cl)c(Cl)c2Cl)cs1,25.8,6.51µM*,?,i,i,-2.2
Cc1cc2cc(C#N)c(NCCNC(=S)NCCCN3CCOCC3)nc2cc1C,6.0,16.4µM*,20.6µM*,?,i,0.3
CN1CCC(=O)N([C@H](CSc2ccccc2)Cc2ccccc2)CC1,.,-2.1%,-8.3%,?,i,.
CCOCC(=O)Nc1cc(-c2cn3cccnc3n2)ccc1C,-13.8,-6.9%,21.0%,i,i,-3.5
COc1cccc(CN(C(=O)COc2ccc(Cl)c(C)c2)C2CCS(=O)(=O)C2)c1 (stereo not drawn),.,.,.,i,i,.
CC(=O)c1cccc(NC(=O)[C@H](Cc2ccccc2)N2Cc3ccccc3C2=O)c1,.,.,.,i,i,.
COC(=O)c1cc(C(=O)N2CCN(c3ccccc3OC)CC2)cc([N+](=O)[O-])c1,31.4,2.06µM*,1.16µM*,1.3µM*,1.16µM*,11.6
COc1ccccc1S(=O)(=O)c1ccccc1[N+](=O)[O-],-34.3,-700.3%,-1.5%,i,i,2.6
O=C(Nc1ccc2c(c1)nc1n2CCN(Cc2ccccc2)C1)NC1CCCCC1,-84.9*,-2.7%,2.2%,i,i,-15.2
Cc1cccc(CSc2nc(-c3cccs3)ccc2C#N)c1,.,.,.,i,i,.
Oc1ccccc1C1=NN(c2ccccc2)C(c2ccc(F)cc2)C1 (stereo not drawn),8.1,?,?,i,i,-1.7
CN(C)CC(C)(C)NS(=O)(=O)c1ccc(Cl)cc1,12.1,?,14.6µM*,i,i,-14.2
CSc1ccc(-c2nc3cnccn3c2Nc2ccc3c(c2)OCO3)cc1,4.7,6.7%,5.8µM*,23.1µM*,?,4.9
COc1ccc(-c2cc(-c3ccccc3O)[nH]n2)cc1,-0.6,-0.3%,?,i,i,3.5
CC(C)Nc1oc(Cc2cccc3ccccc23)nc1C#N,2.0,-4.8%,18.1%,16.4µM*,i,-1.3
SMILES,KCNH2 3.1 block,SW480 rereplic,MCF10A rereplic,KB-V1 MDR tox,KB-3-1 cytotox,hERG WT inh
CCOCCCn1c(=N)c(C(=O)NCc2ccccc2)cc2c(=O)n3ccccc3nc21,.,.,.,i,i,.
CCCN(CCC)CCNC(=O)CCC(=O)Nc1ccc2nc(N3CCOCC3)cc(C)c2c1,-173.6*,0.2%,-22.6%,i,i,3.1
Cc1cc(C(=O)CSc2nnc(-c3ccncc3)n2-c2ccccc2)c(C)n1C,0.5,-0.1%,0.5%,i,i,6.1
Cc1cc(C)cc(Cn2ncc(Cl)c(Cl)c2=O)c1,-20.2,3.66µM*,3.66µM*,23.1µM*,?,2.5
COc1ccc(-c2c(C(F)(F)F)oc3cc(OCC(=O)Nc4ccccc4C(F)(F)F)ccc3c2=O)cc1OC,-11.5,2.8%,8.2µM*,?,i,-7.4
CC(=O)c1ccc(NC(=S)NC(C)c2ccc(Cl)cc2Cl)cc1 (stereo not drawn),-8.8,-4.0%,?,18.4µM*,i,2.3
CCNC(=S)NN(c1ccccc1)c1ccccc1,-17.8,-1.7%,3.2%,i,i,-10.9
COc1ccc(/C=N/NC(=O)c2nc(-c3ccccc3)n(-c3ccccc3)n2)cc1,-37.0,-8.0%,5.9%,i,i,13.1
CCCCCCCCCCOC(=O)Cn1c(COc2ccccc2)[n+](C)c2ccccc21,3.2,-2.1%,?,i,i,-46.8
CC(C)C(=O)N1CCN(c2ccccc2NC(=O)COc2ccc(C3CCCCC3)cc2)CC1,-47.6,?,18.4µM*,.,.,-2.6
CCC(C)c1ccc(NC(=S)NCc2ccccc2OC)cc1 (stereo not drawn),15.4,10.9%,18.4µM*,?,i,-2.0
CCc1ccccc1N(CC)C(=O)C1CCN(c2ncnc3c2nc2n3CCCCC2)CC1,-6.6,?,23.1µM*,?,?,-3.1
O=C(c1ccccc1)c1nn(-c2ccccc2)c(=O)cc1C(F)(F)F,0.7,?,?,?,?,0.5
CCn1cc(C2=NOC(C(=O)Nc3ccccc3C(=O)OC)C2)c(C)n1 (stereo not drawn),10.3,-10.8%,-5.7%,10.3µM*,i,6.3
O=c1[nH]c(CN2CCN(S(=O)(=O)/C=C/c3ccccc3)CC2)nc2cc(Cl)ccc12,?,?,18.4µM*,?,23.1µM*,-32.4
CCOC(=O)N1CCN(c2ncc3c(n2)CC(c2ccccc2O)CC3=O)CC1 (stereo not drawn),.,.,.,18.4µM*,?,.

# Bioassay records (PubChem BioAssay)
